In PubChem BioAssay (NCATS):
Inconclusive results are not listed. Calls of active or inactive are those of the source. Calls follow the shape of the dose curve; as a rule, active = well fitted curve in the direction sought with a large enough effect; inconclusive = small, poorly fitted or top-dose-only effect, or another doubt; inactive = no such curve, though single readings can be large; an effect the other way counts as inactive or inconclusive.

Experiments:
[1] = target: Dual specificity protein kinase CLK4 (Homo sapiens) (UniProt Q9HAZ1); assay: qHTS Assay for Inhibitors of CDC-like Kinase 4 (ADP-Glo Assay) (AID 1771); also: nearly all actives have a fitted effect of over 70% in size
Sequence of Dual specificity protein kinase CLK4 (Homo sapiens) (Q9HAZ1 whole entry, looked up): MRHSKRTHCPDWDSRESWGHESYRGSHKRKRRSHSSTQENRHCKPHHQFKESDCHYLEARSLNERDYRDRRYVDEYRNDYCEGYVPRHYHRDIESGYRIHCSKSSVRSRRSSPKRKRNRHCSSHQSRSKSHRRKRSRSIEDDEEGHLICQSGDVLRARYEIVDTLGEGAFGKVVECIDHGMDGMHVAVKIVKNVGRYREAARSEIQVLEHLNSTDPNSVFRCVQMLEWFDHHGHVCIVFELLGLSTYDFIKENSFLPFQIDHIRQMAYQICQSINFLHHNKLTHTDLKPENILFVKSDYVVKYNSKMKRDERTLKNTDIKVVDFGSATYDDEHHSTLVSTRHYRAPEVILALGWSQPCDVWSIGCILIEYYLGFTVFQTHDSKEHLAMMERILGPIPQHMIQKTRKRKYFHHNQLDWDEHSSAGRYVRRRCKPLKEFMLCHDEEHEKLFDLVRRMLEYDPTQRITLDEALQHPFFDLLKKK
Summary of the method: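 Compounds are pin-transferred onto substrate mix (100 uM RS peptide, 1 uM ATP), then 25 nM Clk4 is added. After 1 hr at room temperature, ADP-Glo reagent runs 45 min, detection reagent 30 min, then luminescence is read.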

[2] = target: Cytochrome P450 2D6 (Homo sapiens) (UniProt P10635); assay: qHTS Assay for Inhibitors and Substrates of Cytochrome P450 2D6 (AID 891); also: nearly all actives have a fitted effect of over 60% in size
Sequence of Cytochrome P450 2D6 (Homo sapiens) (P10635 whole entry, looked up): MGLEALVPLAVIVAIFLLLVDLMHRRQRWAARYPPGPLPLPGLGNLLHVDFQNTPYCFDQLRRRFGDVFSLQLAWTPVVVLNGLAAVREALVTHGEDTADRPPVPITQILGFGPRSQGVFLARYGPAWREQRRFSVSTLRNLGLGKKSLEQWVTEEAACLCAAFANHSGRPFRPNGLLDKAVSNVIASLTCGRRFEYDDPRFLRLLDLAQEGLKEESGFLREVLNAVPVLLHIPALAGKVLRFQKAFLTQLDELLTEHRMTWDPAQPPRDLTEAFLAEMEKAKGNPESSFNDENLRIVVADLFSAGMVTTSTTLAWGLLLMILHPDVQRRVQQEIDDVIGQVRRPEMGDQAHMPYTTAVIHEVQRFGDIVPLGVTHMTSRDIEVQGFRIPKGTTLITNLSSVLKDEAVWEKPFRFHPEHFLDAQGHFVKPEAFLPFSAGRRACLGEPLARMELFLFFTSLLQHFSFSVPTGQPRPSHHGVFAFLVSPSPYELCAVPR
Summary of the method: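 Luminescent read-out of luciferin formed by 5 nM human CYP2D6 demethylating 30 uM Luciferin-ME EGE (Km level) over 60 min at room temperature after NADPH regeneration addition. Data normalized to full inhibition by 1.43 uM quinidine.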
Potency is read from the fitted curve at half-maximal effect.

Structure (SMILES)	Potency [1]	Potency [2]
COc1ccc(-n2c(=O)c(-c3ccc(Cl)cc3)nc3cnc(N4CCNCC4)nc32)cc1	inactive	
CCNc1ncc2nc(C)c(=O)n(Cc3ccc(F)cc3)c2n1	15.8 µM (active)	
c1csc(CNc2cc(-c3ccoc3)ncn2)c1	35.5 µM (active)	
CCNc1ncc2nc(C)c(=O)n(-c3ccc(OC)cc3)c2n1		inactive
c1csc(CNc2ccnc(-c3ccoc3)n2)c1		3.16 µM (active)
CC(=O)NCCNc1nc(-c2ccccc2C(F)(F)F)nc2ccccc12		3.98 µM (active)
CN(C)Cc1ccccc1-c1nc(N2CCOCC2)c2ccccc2n1		7.94 µM (active)
c1cncc(CNc2nc(-c3ccoc3)nc3ccccc23)c1		5.01 µM (active)
CNc1ccnc(-c2ccccc2CN(C)C)n1		0.0398 µM (active)
Clc1ccccc1-c1nccc(-n2ccnc2)n1		7.94 µM (active)
Cc1cccc(CNc2ccnc(-c3cccnc3)n2)c1		0.631 µM (active)
COc1cccc(-c2nccc(-n3ccnc3)n2)c1		7.94 µM (active)
